# Test results taken from PubChem BioAssay (EPA / NIEHS).
# “And” between values parts separate entries of the source, which are not always exact repeats. Identical values can stand only once. Inconclusive results are not listed. The source made the active and inactive calls. The calls were made as follows, unless noted: active = hit-call score of the fitted dose curve at least 0.9, where 1 is the maximum; inconclusive = response in the unintended direction; inactive = score below 0.9.
# Tests used:
# [1] = TOX21_p53_BLA_p5_viability: Viability Assessment in the Tox21 HCT-116 p53 Agonism Beta-lactamase Assay, Phase 5 (AID 2283600)
# Method in brief: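 HCT-116 p53 beta-lactamase reporter cells, 4000/well, were exposed to compound (pin transfer, 217-fold dilution) for 16 hours at 37C. Cellular ATP was read by CellTiter-Glo luminescence after 30 min at room temperature.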
# [2] = biological target: Cellular tumor antigen p53 (Homo sapiens) (UniProt P04637); experiment: TOX21_p53_BLA_p4_ratio: Tox21 HCT-116 p53 Agonism Beta-lactamase Assay, Ratio, Phase 4 (AID 2283601)
# Sequence of Cellular tumor antigen p53 (Homo sapiens) (P04637 whole entry, looked up): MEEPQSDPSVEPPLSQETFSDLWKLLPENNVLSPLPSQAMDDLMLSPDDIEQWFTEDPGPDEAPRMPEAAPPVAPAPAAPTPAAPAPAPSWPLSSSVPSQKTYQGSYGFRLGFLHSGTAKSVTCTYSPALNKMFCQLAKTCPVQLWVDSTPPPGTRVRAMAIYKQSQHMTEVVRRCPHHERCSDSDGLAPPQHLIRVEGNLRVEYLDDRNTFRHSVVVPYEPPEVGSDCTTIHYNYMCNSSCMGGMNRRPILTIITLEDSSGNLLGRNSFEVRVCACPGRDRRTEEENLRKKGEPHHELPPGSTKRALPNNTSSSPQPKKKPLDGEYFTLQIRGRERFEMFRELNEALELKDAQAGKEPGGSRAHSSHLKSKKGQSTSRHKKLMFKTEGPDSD
# Method in brief: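 HCT-116 p53 beta-lactamase reporter cells (4000/well) preincubated 5 h, then compound (217-fold dilution of DMSO stock) for 16 h at 37C. CCF4-AM substrate added 2 h at room temperature; 460/530 nm emission ratio fitted upward versus DMSO.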
# [3] = ACEA_AR_agonist_AUC_viability: ACEA Biosciences xCELLigence Real-Time Cell Analysis on Androgen Receptor Agonism for Viability (AID 2283775);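 as to AC50: viability read 80 hours after compound addition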
# Method in brief: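 Read-out is area under the impedance curve at 80 h post-dose in 22Rv1 cells, with DMSO as baseline and signal loss taken as reduced viability. Compounds ran in duplicate from 100 uM final.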
# [4] = ACEA_AR_antagonist_AUC_viability: ACEA Biosciences xCELLigence Real-Time Cell Analysis on Androgen Receptor Antagonism for Viability (AID 2283776);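 also: area under impedance growth curve at 80 h after dosing as viability; hits lower the growth signal relative to DMSO meaning cytotoxicity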
# Method in brief: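 22Rv1 human prostate cancer cells were seeded on electrode plates, monitored overnight, then exposed to eight 1:4 dilutions from 100 uM final. Impedance-based growth kinetics at 80 h gave an AUC viability endpoint normalized to DMSO.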
# [5] = CEETOX_H295R_MTT_cell_viability: Viability Assessment in the CeeTox HT-H295R MTT Assay (AID 2283718; active = hit-call score of the fitted dose curve at least 0.9, where 1 is the maximum; inactive = score below 0.9;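 as to AC50: curve fitted both ways so AC50 may mark viability loss or gain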)
# Method in brief: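 Human H295R adrenal cells, prestimulated 48 h with 10 uM forskolin, were exposed 48 h to chemicals in 0.1% DMSO. Viability was measured in the same wells by MTT (0.5 mg/ml, 4 h, 37 C), absorbance 570/650 nm, as percent of controls.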
# [6] = test system: Thyroperoxidase (TPO), gene 54314; experiment: CCTE_Simmons_AUR_rTPO: CCTE's Amplex UltraRed Assay for Thyroperoxidase (TPO) Inhibition, Simmons Lab (AID 2283662);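 also: potency for loss of signal meaning inhibition of peroxidase activity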
# Method in brief: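 Rat thyroid microsomes (5 ug protein) with 25 uM Amplex UltraRed and 300 uM H2O2 in 200 mM phosphate buffer, 30 min at 37C in dark; fluorescence 544/590 nm. Eight concentrations, 5 nM–87.5 uM final, 0.5% DMSO, triplicate biological replicates.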
# [7] = CCTE_Simmons_CellTiterGLO_HEK293T: Viability Assessment in CCTE's Assays for Thyroperoxidase (TPO) Inhibition, Simmons Lab (AID 2283665)
# Method in brief: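 HEK293T cells in DMEM with 1% FBS were dosed with 8 concentrations (5 nM–87.5 uM final, 0.5% DMSO) for 24 hr at 37C; ATP content was read by CellTiter-Glo luminescence, loss-of-signal versus DMSO, three biological replicates.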
# [8] = biological target: Luciferin 4-monooxygenase (Photinus pyralis) (UniProt P08659); experiment: CCTE_Simmons_QuantiLum_inhib_2: CCTE's Firefly Luciferase Inhibition Assay, Simmons Lab (AID 2283767)
# Sequence of Luciferin 4-monooxygenase (Photinus pyralis) (P08659 whole entry, looked up): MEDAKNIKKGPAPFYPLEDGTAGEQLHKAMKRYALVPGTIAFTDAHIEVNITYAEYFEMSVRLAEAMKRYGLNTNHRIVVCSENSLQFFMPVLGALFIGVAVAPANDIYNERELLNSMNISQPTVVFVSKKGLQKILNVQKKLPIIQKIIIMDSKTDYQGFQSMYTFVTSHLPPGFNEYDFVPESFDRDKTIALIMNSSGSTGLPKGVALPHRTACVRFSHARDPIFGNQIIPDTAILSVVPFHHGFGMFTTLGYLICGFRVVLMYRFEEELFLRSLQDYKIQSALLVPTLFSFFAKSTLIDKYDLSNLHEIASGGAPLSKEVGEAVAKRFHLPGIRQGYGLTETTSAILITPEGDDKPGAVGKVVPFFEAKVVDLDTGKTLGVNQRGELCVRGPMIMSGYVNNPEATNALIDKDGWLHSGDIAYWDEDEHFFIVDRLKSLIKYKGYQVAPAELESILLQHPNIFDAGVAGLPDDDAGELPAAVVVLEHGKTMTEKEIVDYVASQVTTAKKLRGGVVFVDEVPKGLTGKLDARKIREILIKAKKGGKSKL
# Method in brief: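 Recombinant firefly luciferase (5 ng/well, 200 mM potassium phosphate with 1 mg/ml BSA) was exposed to 8 concentrations from 5 nM to 87.5 uM (final, 0.5% DMSO) for 30 min at 37C in the dark. Loss of luminescence versus DMSO was read after injecting D-luciferin/ATP-analogue reagent.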
# [9] = test system: chicken Androgen Receptor (AR), gene 422165; experiment: ATG_chAR_XSP1: Attagene TRANS-FACTORIAL Multi-Species (XSP1) HepG2 Assay for chicken Androgen Receptor (AR) (AID 2283768)
# Method in brief: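 HepG2 cells transiently transfected with multiplexed GAL4-UAS reporter units expressing chimeric chicken AR-Gal4; 3 nM 6-alpha-fluorotestosterone for partial AR stimulation; 24 h after dosing, reporter mRNA by RT-PCR and capillary electrophoresis, gain-of-signal versus DMSO.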
# [10] = test system: frog Androgen Receptor (AR), gene 399456; experiment: ATG_frAR_XSP1: Attagene TRANS-FACTORIAL Multi-Species (XSP1) HepG2 Assay for frog Androgen Receptor (AR) (AID 2283770)
# Protocol: ATG_XSP1_multi-species_TRANS is a cell-based, multiplexed assay created by modifying the existing Attagene TRANS-FACTORIAL system to include a panel of nuclear receptors from some or all the following species: human (Homo sapiens), mouse (Mus musculus), frog (Xenopus laevis), zebrafish (Danio rerio), chicken (Gallus gallus), and turtle (Chrysemys picta). The ECOTOX-FACTORIAL format uses HepG2, a human liver cell line, with measurements taken at 24 hours after chemical dosing in a 24-well plate. Xsp1 included 3 nM 6-alpha-fluorotestosterone to partially stimulate the androgen receptor.ATG_frAR_XSP1 is one of 29 assay components measured or calculated from the ATG_XSP1_multi-species_TRANS assay. It is designed to make measurements of mRNA induction, a form of inducible reporter, as detected with fluorescence intensity signals by Reverse transcription polymerase chain reaction (RT-PCR) and Capillary electrophoresis technology.The assay endpoint ATG_frAR_XSP1 was analyzed in the positive analysis fitting direction relative to DMSO as the negative control and baseline of activity. […] Furthermore, this assay endpoint can be referred to as a primary readout, because this assay has produced multiple assay endpoints where this one serves a reporter gene function. […]
# [11] = test system: zebrafish Androgen Receptor (AR), gene 100005148; experiment: ATG_zfAR_XSP1: Attagene TRANS-FACTORIAL Multi-Species (XSP1) HepG2 Assay for zebrafish Androgen Receptor (AR) (AID 2283771)
# Method in brief: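 HepG2 cells were transiently transfected with a zebrafish AR-GAL4 reporter system and partially stimulated with 3 nM 6-alpha-fluorotestosterone. Reporter mRNA was measured after 24 h dosing by RT-PCR with capillary electrophoresis, and gain-of-signal was fitted relative to DMSO.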
# [12] = biological target: zebrafish Estrogen Receptor (ESR1), esr1 (gene 259252) (UniProt P57717); experiment: ATG_zfER1_XSP1: Attagene TRANS-FACTORIAL Multi-Species (XSP1) HepG2 Assay for zebrafish Estrogen Receptor (ESR1) (AID 2283772)
# Sequence of zebrafish Estrogen Receptor (ESR1), esr1 (gene 259252) (P57717 whole entry, looked up, the tested form may be a part): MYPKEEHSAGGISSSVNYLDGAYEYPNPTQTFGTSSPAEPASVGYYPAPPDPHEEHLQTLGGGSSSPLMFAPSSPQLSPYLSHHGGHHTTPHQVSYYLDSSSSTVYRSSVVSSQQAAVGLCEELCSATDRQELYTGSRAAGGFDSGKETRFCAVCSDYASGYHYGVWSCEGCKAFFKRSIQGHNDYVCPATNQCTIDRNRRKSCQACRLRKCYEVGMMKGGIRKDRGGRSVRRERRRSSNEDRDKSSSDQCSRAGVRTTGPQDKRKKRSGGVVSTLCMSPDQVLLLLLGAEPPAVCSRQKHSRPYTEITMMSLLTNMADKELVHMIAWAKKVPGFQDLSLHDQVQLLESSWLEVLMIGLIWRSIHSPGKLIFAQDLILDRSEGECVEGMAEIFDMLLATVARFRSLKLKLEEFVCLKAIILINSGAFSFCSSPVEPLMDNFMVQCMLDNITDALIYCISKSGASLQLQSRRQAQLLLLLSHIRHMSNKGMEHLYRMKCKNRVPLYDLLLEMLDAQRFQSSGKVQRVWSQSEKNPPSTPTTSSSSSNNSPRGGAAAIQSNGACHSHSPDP
# Method in brief: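 HepG2 cells transiently transfected with a GAL4-UAS reporter and chimeric zebrafish ER-Gal4, dosed 24 h with 3 nM 6-alpha-fluorotestosterone present. Reporter mRNA measured by RT-PCR and capillary electrophoresis; gain of signal versus DMSO.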
# [13] = test system: zebrafish Estrogen Receptor (ESR2B), gene 317733; experiment: ATG_zfER2b_XSP1: Attagene TRANS-FACTORIAL Multi-Species (XSP1) HepG2 Assay for zebrafish Estrogen Receptor (ESR2B) (AID 2283773)
# Method in brief: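 HepG2 cells transiently transfected with GAL4-UAS reporter units for chimeric zebrafish ER2b-Gal4, with 3 nM 6-alpha-fluorotestosterone present; reporter mRNA measured 24 h after dosing by RT-PCR and capillary electrophoresis, gain versus DMSO.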
# [14] = test system: frog Estrogen Receptor (ESR2), gene 100174814; experiment: ATG_frER2_XSP1: Attagene TRANS-FACTORIAL Multi-Species (XSP1) HepG2 Assay for frog Estrogen Receptor (ESR2) (AID 2283774)
# Method in brief: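 HepG2 cells transiently transfected with GAL4-UAS reporter units expressing chimeric frog ER-Gal4; 3 nM 6-alpha-fluorotestosterone present. After 24 h dosing, reporter mRNA quantified by RT-PCR and capillary electrophoresis; gain-of-signal fitted relative to DMSO.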
# [15] = test system: frog Estrogen Receptor (ESR1), gene 398734; experiment: ATG_frER1_XSP1: Attagene TRANS-FACTORIAL Multi-Species (XSP1) HepG2 Assay for frog Estrogen Receptor (ESR1) (AID 2283777)
# Method in brief: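 HepG2 cells transiently transfected with frog ER–GAL4 chimera and GAL4-UAS reporter, with 3 nM 6-alpha-fluorotestosterone present; 24 h dosing, reporter mRNA quantified by RT-PCR and capillary electrophoresis, gain of signal versus DMSO.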
# [16] = test system: zebrafish Estrogen Receptor (ESR2A), gene 317734; experiment: ATG_zfER2a_XSP1: Attagene TRANS-FACTORIAL Multi-Species (XSP1) HepG2 Assay for zebrafish Estrogen Receptor (ESR2A) (AID 2283778)
# Method in brief: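 HepG2 cells transiently transfected with GAL4-UAS reporter units driven by a zebrafish ESR2A–Gal4 chimera; 24 h compound exposure with 3 nM 6-alpha-fluorotestosterone present. Reporter mRNA measured by RT-PCR with fluorescent capillary electrophoresis, fitted positive versus DMSO.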
# [17] = biological target: chicken Estrogen Receptor (ESR1), ESR1 (gene 396099) (UniProt P06212); experiment: ATG_chERa_XSP1: Attagene TRANS-FACTORIAL Multi-Species (XSP1) HepG2 Assay for chicken Estrogen Receptor (ESR1) (AID 2283779)
# Sequence of chicken Estrogen Receptor (ESR1), ESR1 (gene 396099) (P06212 whole entry, looked up, the tested form may be a part): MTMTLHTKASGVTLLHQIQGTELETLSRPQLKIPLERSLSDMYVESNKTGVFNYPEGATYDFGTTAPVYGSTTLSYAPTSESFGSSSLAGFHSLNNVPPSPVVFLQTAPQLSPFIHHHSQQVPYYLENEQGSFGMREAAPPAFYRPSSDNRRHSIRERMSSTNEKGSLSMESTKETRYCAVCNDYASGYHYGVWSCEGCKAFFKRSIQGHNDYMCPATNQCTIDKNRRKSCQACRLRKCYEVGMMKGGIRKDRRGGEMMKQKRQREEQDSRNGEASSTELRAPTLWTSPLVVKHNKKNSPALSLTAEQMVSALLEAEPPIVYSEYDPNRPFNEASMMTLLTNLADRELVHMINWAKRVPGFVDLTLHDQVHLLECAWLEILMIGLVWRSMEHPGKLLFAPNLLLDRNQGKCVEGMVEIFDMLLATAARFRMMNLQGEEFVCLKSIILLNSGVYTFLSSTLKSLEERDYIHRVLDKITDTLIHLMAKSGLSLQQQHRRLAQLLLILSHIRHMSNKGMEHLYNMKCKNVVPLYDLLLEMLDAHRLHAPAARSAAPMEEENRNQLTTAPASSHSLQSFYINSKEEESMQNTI
# Method in brief: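 HepG2 cells transiently transfected with GAL4-UAS reporter units for chimeric chicken ERα-Gal4, dosed 24 h with 3 nM 6-alpha-fluorotestosterone present. Reporter mRNA by RT-PCR and capillary electrophoresis; gain-of-signal fit versus DMSO.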
# [18] = biological target: Estrogen receptor (Homo sapiens) (UniProt P03372); experiment: ATG_hERa_XSP1: Attagene TRANS-FACTORIAL Multi-Species (XSP1) HepG2 Assay for human Estrogen Receptor (ESR1) (AID 2283780)
# Sequence of Estrogen receptor (Homo sapiens) (P03372 whole entry, looked up, the tested form may be a part): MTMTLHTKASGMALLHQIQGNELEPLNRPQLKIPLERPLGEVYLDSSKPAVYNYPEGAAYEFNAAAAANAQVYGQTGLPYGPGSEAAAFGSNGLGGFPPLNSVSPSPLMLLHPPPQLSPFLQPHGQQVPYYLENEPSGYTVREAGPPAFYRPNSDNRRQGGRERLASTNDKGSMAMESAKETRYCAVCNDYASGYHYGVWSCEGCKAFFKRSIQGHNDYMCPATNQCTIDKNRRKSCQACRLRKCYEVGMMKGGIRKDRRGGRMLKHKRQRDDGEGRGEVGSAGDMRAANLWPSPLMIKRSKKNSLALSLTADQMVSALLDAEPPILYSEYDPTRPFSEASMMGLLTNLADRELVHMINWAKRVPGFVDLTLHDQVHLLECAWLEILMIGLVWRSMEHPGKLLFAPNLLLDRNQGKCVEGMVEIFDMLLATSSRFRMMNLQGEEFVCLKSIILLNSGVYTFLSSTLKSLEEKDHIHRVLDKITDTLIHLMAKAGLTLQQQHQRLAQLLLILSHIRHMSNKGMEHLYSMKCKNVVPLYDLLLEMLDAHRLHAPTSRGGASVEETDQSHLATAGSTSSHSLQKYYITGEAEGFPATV
# Method in brief: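 HepG2 cells transiently transfected with GAL4-UAS reporter units and chimeric NR-Gal4 constructs; 24 h after dosing, reporter mRNA quantified by RT-PCR and capillary electrophoresis. Medium contained 3 nM 6-alpha-fluorotestosterone; activity fitted as gain-of-signal versus DMSO.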
# [19] = test system: turtle Estrogen Receptor (ESR1), gene 101933533; experiment: ATG_trERa_XSP1: Attagene TRANS-FACTORIAL Multi-Species (XSP1) HepG2 Assay for turtle Estrogen Receptor (ESR1) (AID 2283781)
# Method in brief: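 Turtle ERa as a GAL4 chimera in transiently transfected HepG2 cells; reporter mRNA quantified 24 h after dosing by RT-PCR and capillary electrophoresis. 3 nM 6-alpha-fluorotestosterone present; gain of signal versus DMSO.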
smiles,measurement,setting,value
F[Si-2](F)(F)(F)(F)F,outcome,[1],inactive
same,outcome,[2],inactive
CC(C)Nc1ccc(NC(C)C)c2c1C(=O)c1ccccc1C2=O,outcome,[1],inactive
same,outcome,[2],inactive
same,outcome,[3],inactive
same,outcome,[4],inactive
O=C1C=CC(=O)N1c1ccc(Cc2ccc(N3C(=O)C=CC3=O)cc2)cc1,AC50,[1],86.3 µM (active)
same,AC50,[2],68 µM (active)
CCC(=O)OC(C)c1ccccc1 (stereo not given),outcome,[1],inactive
same,outcome,[2],inactive
CCCCCC/C=C/CCCCCCCC(=O)O,outcome,[1],inactive
same,outcome,[2],inactive
C=CCOC(=O)CC(C)C,outcome,[1],inactive
same,outcome,[2],inactive
OCC1CCCO1 (stereo not given),outcome,[1],inactive
same,outcome,[2],inactive
CCOCOCC,outcome,[5],inactive
COCCOCCC[Si](C)(O[Si](C)(C)C)O[Si](C)(C)C,outcome,[3],inactive
same,outcome,[4],inactive
CCCCCCCCn1sc(Cl)c(Cl)c1=O,outcome,[1],inactive
same,outcome,[2],inactive
same,AC50,[3],21.3 µM (active)
same,outcome,[4],inactive
O=C(c1ccccc1)c1ccc(Cl)cc1,outcome,[5],inactive
CCCCCCCCCCCCCCCCC,outcome,[2],inactive
Cc1cccc(C)n1,outcome,[5],inactive
O=C1c2ccccc2C(=O)c2c(Cl)cccc21,outcome,[5],inactive
Nc1c(Br)cc([N+](=O)[O-])cc1Br,AC50,[5],29.7 µM (active)
O=C(c1ccccc1)c1ccc(O)cc1O,outcome,[2],inactive
same,AC50,[6],6.04 µM (active) and 5.41 µM (active)
same,outcome,[7],inactive
same,outcome,[8],inactive
same,AC50,[9],1.98 µM (active)
same,AC50,[10],3.28 µM (active)
same,outcome,[11],inactive
same,AC50,[12],4.2 µM (active)
same,AC50,[13],2.7 µM (active)
same,AC50,[14],1.05 µM (active)
same,AC50,[15],652 nM (active)
same,AC50,[16],1.65 µM (active)
same,AC50,[17],1.55 µM (active)
same,AC50,[18],3.15 µM (active)
same,AC50,[19],2.24 µM (active)
CC1CCCCC1,outcome,[5],inactive
CC(C)(C)c1cc(Cc2cc(C(C)(C)C)c(O)c(C(C)(C)C)c2)cc(C(C)(C)C)c1O,AC50,[6],12.1 µM (active)
same,outcome,[8],inactive
same,outcome,[3],inactive
same,outcome,[4],inactive
OCCC(O)CO (stereo not given),outcome,[5],inactive
CCN(CC)c1ccc(N=Nc2ccccc2)cc1,outcome,[5],inactive
